# Test results reported in ChEMBL document CHEMBL1961873, “Compounds: GSK PKIS; Assays: Nanosyn kinase panel” (2012).
# Columns and labels:
# [1] = target: 5'-AMP-activated protein kinase catalytic subunit alpha-2 (Homo sapiens) (UniProt P54646); conditions: at 1 µM
# [2] = target: T1, NUAK family SNF1-like kinase 1 (Homo sapiens) (UniProt O60285); conditions: at 0.1 µM
# T1 sequence (whole entry): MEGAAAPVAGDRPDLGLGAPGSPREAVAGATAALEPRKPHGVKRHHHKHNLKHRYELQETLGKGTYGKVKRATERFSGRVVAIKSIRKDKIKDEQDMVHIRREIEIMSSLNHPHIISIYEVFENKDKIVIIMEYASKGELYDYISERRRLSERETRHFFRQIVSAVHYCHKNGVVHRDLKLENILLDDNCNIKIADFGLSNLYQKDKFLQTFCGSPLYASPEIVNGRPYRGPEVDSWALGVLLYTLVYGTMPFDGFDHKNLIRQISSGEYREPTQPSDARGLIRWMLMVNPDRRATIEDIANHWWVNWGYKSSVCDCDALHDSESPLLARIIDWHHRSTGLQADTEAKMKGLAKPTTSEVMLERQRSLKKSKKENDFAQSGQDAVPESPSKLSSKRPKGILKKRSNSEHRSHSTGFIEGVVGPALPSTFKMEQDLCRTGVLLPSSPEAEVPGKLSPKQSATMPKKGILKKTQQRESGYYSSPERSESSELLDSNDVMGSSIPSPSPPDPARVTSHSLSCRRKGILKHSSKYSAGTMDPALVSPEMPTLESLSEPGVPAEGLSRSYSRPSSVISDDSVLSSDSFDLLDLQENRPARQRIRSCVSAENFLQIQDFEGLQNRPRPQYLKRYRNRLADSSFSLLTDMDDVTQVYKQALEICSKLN
# [3] = target: T1, NUAK family SNF1-like kinase 1 (Homo sapiens); conditions: at 1 µM
# [4] = target: T2, Serine/threonine-protein kinase BRSK1 (Homo sapiens) (UniProt Q8TDC3); conditions: at 0.1 µM
# T2 sequence (whole entry): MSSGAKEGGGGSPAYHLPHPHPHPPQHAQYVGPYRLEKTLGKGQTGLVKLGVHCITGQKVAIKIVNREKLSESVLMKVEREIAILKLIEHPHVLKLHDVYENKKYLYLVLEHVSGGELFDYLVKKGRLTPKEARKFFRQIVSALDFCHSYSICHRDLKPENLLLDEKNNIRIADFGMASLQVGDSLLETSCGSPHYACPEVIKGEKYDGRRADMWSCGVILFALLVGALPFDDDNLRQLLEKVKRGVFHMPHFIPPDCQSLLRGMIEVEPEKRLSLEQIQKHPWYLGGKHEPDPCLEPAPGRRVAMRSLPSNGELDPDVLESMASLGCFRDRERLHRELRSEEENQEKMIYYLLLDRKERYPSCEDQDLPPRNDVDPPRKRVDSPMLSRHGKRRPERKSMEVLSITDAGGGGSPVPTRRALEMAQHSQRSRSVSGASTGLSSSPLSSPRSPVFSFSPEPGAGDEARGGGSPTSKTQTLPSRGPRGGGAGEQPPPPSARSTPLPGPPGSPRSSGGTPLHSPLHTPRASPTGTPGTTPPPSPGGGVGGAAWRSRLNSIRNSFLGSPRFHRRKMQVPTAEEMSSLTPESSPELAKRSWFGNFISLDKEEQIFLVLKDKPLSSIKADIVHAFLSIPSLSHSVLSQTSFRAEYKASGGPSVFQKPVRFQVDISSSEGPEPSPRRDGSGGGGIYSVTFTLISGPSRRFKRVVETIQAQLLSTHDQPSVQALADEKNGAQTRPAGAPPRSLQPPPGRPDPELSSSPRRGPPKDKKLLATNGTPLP
# [5] = target: T2, Serine/threonine-protein kinase BRSK1 (Homo sapiens); conditions: at 1 µM
# [6] = target: T3, Serine/threonine-protein kinase BRSK2 (Homo sapiens) (UniProt Q8IWQ3); conditions: at 0.1 µM
# T3 sequence (whole entry): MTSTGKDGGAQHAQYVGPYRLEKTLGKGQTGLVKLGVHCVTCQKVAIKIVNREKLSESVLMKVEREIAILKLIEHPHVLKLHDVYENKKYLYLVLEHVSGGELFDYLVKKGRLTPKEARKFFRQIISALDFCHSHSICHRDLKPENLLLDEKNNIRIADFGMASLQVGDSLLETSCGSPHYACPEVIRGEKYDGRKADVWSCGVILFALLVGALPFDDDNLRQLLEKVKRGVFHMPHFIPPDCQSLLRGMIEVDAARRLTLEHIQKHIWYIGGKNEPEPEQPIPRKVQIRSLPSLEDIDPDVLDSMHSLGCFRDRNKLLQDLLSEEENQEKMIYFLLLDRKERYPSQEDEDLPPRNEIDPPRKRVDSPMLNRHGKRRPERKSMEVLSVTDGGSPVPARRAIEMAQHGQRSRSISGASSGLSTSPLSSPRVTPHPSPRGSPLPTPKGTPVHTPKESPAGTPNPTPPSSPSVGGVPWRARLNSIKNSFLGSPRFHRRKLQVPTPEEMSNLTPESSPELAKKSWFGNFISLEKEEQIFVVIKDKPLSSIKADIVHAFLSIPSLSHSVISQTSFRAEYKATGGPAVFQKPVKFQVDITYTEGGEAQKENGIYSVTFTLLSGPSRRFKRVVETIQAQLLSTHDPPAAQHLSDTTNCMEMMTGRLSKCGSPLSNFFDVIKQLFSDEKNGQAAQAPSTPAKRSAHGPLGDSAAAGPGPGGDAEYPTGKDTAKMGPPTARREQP
# [7] = target: T3, Serine/threonine-protein kinase BRSK2 (Homo sapiens); conditions: at 1 µM
# [8] = target: Calcium/calmodulin-dependent protein kinase type 1D (Homo sapiens) (UniProt Q8IU85); conditions: at 0.1 µM
# [9] = target: Calcium/calmodulin-dependent protein kinase type 1D (Homo sapiens) (UniProt Q8IU85); conditions: at 1 µM
# [10] = target: Calcium/calmodulin-dependent protein kinase type II subunit alpha (Homo sapiens) (UniProt Q9UQM7); conditions: at 0.1 µM;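 also: reported values are averages (mean inhibition of CAMK2A)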
# Sequence of Calcium/calmodulin-dependent protein kinase type II subunit alpha (Homo sapiens) (Q9UQM7 whole entry): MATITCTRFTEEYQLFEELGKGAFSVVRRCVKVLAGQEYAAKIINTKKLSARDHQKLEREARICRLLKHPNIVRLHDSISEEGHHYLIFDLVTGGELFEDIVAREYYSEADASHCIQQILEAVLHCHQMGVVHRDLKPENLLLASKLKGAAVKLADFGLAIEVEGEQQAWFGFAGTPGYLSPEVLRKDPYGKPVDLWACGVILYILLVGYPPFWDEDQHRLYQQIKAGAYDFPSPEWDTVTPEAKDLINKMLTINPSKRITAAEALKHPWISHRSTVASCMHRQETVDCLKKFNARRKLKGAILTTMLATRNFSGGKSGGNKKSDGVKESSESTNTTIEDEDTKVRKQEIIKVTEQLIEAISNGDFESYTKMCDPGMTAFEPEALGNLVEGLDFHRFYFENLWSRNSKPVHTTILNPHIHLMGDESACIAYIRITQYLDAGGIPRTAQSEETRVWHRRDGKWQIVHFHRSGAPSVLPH
# Sequence of 5'-AMP-activated protein kinase catalytic subunit alpha-2 (Homo sapiens) (P54646 whole entry, looked up): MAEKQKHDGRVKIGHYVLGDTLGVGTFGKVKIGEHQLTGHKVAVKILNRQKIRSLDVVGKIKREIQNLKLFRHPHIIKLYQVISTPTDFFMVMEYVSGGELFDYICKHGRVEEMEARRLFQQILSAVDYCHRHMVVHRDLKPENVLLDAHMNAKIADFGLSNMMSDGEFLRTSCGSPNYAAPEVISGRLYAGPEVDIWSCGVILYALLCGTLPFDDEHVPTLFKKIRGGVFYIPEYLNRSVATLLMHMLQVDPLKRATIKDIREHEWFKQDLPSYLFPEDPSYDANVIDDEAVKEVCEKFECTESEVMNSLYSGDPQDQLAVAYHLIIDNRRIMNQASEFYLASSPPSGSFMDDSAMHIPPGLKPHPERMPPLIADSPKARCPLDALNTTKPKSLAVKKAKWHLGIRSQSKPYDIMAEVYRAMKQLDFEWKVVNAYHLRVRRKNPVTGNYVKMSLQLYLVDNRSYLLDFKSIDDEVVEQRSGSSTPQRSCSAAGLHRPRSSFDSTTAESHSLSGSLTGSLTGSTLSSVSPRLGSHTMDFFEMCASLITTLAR
# Sequence of Calcium/calmodulin-dependent protein kinase type 1D (Homo sapiens) (Q8IU85 whole entry, looked up): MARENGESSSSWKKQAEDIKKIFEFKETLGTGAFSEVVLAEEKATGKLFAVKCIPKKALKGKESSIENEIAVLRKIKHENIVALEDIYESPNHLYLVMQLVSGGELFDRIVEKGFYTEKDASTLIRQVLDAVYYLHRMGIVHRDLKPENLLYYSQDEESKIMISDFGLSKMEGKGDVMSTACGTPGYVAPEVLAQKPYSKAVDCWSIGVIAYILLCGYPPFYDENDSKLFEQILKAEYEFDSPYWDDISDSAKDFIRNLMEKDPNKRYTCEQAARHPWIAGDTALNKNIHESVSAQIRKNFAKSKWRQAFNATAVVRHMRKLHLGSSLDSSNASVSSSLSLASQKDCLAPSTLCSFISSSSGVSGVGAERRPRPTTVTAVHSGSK
Compound,inhibition [1],inhibition [2],inhibition [3],inhibition [4],inhibition [5],inhibition [6],inhibition [7],inhibition [8],inhibition [9],inhibition [10]
COc1cccc(COc2cc(-n3cnc4ccccc43)sc2C(N)=O)c1,1.39%,-2.73%,8.04%,-0.43%,5.63%,0.26%,4.17%,0.91%,0.38%,0.37%
CCn1c(-c2nonc2N)nc2c(C#CC(C)(C)O)nc(O[C@@H](CN)c3ccccc3)cc21,68.1%,24.4%,69.6%,6.66%,38.4%,13.7%,58.8%,13.2%,29.4%,-1.19%
Cc1cc(-c2ccco2)cc(C)c1/C=C/c1cncc(-c2nn[nH]n2)c1,2.58%,-1.33%,-1.37%,-0.09%,1.13%,0.76%,0.62%,0.45%,-0.49%,1.37%
COc1cc(C=NNc2ncnc3c2cnn3Cc2ccccc2)ccc1O,-3.45%,7.72%,27.6%,-0.74%,1.48%,0.53%,2.95%,0.1%,0.78%,-5%
NC(=O)c1sc(-n2cnc3cc(C(F)(F)F)ccc32)cc1OCc1ccccc1Br,4.05%,-0.04%,2.91%,1.16%,3.25%,2.43%,8.5%,0.11%,1.53%,2.4%
COc1cccc(-n2ncc3c(N/N=C/c4ccncc4)ncnc32)c1,7.87%,16.1%,54.6%,11.2%,52.5%,18.6%,60.1%,0.07%,2.43%,4.53%
CCn1c(-c2nonc2N)nc2c(C#CCN)ncc(OCCCN)c21,2.16%,6.71%,10.4%,4.54%,10.3%,7.19%,12.2%,-0.21%,-0.05%,-2.48%
NS(=O)(=O)c1ccc(-c2ccc3c(NC(=O)C4CC4)n[nH]c3c2)cc1,5.62%,3.06%,8.32%,3.64%,6.53%,4.08%,7.2%,-1.85%,0.84%,3.17%
COc1cc2c(cc1Nc1nc(Nc3ccsc3C(N)=O)c3cc[nH]c3n1)N(C(=O)CN(C)C)CCC2,2.09%,1.84%,1.85%,0.07%,1.57%,0.73%,-0.28%,–,–,-4.48%
CCn1c(-c2nonc2N)nc2c(C#CC(C)(C)O)ncc(OC[C@@H]3CCCN3)c21,4.25%,6.58%,34.4%,-0.75%,1.83%,0.98%,1.11%,0.27%,0.84%,1.28%
CCn1c(-c2nonc2N)nc2c(C#CC(C)(C)O)ncc(OCC3CCNCC3)c21,16.1%,6.78%,37.2%,0.32%,6.72%,2.53%,10.8%,-0.03%,0.97%,3.5%
Fc1ccc(-c2ncn(C3CCNCC3)c2-c2ccnc(Oc3ccccc3)n2)cc1,-1.95%,-1.26%,2.38%,-0.19%,-0.55%,0.01%,2.57%,-1.05%,0.14%,-0.23%
Nc1nonc1-c1nc2cnccc2n1C1CCCCC1,3.46%,0.83%,6.7%,-0.55%,4.25%,0.61%,6.14%,0.69%,1.22%,-2.67%
NS(=O)(=O)c1ccc(N/C=C2\C(=O)Nc3ccc4ncsc4c32)cc1,42.8%,59.2%,69.1%,17.6%,53.1%,33%,62.4%,0.05%,0.92%,2.56%
